The record followed here is PubChem BioAssay (Tox21).

Records with an inconclusive call do not appear. Unmarked numbers belong to inactive results. Active and inactive are the calls of the source. The call rests on the fitted dose curve; in most records, active means well fitted cell-killing curve with a large enough effect in the repeat runs; inconclusive means weak or mixed curves, or effect the other way; inactive means no such curve, though single readings can be large or run the other way.
On the % scale 0 is the no-effect control and ±100 the full control effect; potency means the concentration at half of the fitted maximal effect.

The test is described as follows: qHTS assay for identifying genotoxic compounds that show differential cytotoxicity against isogenic chicken DT40 cell lines with known DNA damage response pathways - wild type cell line (AID 743012). Further: nearly all actives have a fitted effect of over 60% in size. Particulars: DT40 wild type chicken cells viability, CellTiter-Glo, 40 h; series mostly up to 68.4 µM; activity change, negative = cytotoxicity: at the top concentration. The source says:
U.S. Tox21 Program National Center for Advancing Translational Sciences [NCATS] NIH Chemical Genomics Center [NCGC] U.S. Environmental Protection Agency [EPA] National Institutes of Environmental Health Sciences [NIEHS] National Toxicology Program [NTP] U.S. Food and Drug Administration [FDA] Tox21 Assay Overview: DNA repair pathways play a critical role in cellular homeostasis by repairing DNA damage induced by endogenous processes and xenobiotics. Isogenic chicken DT40 cell lines deficient in different DNA repair pathways can be used to identify genotoxic compounds and aid in characterizing the nature of the DNA damage induced. Two DNA repair-deficient cell lines with disrupted genes, Rad54/Ku70 or Rev3, were used to screen the Tox21 10K compound library. Possible genotoxicity was based on the presence of a significant increase in cytotoxicity in one or more of the DNA repair-deficient cell lines compared to that observed in the parental DNA repair-proficient cell line. CellTiter Glo viability assay (Promega, Madison, WI) was used to measure cell viability in these cells after compound treatment. This assay includes the data from the wild type cell line.
Tox21 Assay Protocol Summary: 300 DT40 wild type cells in 5 uL/well were dispensed into white, solid-bottom 1536-well plates using a Multidrop Combi (ThermoFisher Scientific, Waltham, MA) dispenser. After the assay plates were incubated at 37 C/5% CO2 for approximately 0.5 hour, 23 nL of compounds dissolved in DMSO, positive controls or DMSO only was transferred into the assay plate by a pintool work station (Kalypsys, San Diego, CA). The assay plates were incubated at 37 C/5% CO2 for 40 hours. After 5 uL per well of CellTiter-Glo reagent was added into each well of the assay plates, the plates were incubated for 30 min at room temperature and the luminescence intensity of the plates was measured using a ViewLux (PerkinElmer, Shelton, CT) plate reader.
As to `CCCCOC(=O)C(=O)OCCCC`, the “activity change, negative = cytotoxicity” value is -14.9%. Turning to `C=C(C)C(=O)OC`, the “activity change, negative = cytotoxicity” value is 3.05%. `CCCCOC(=O)[C@@H](C)Oc1ccc(Oc2ccc(C(F)(F)F)cn2)cc1`: the “activity change, negative = cytotoxicity” value is -7.48% [at 95 µM].

Regarding `F[Si-2](F)(F)(F)(F)F`, the Potency entry is “inactive”. Regarding `CC(C)SCc1ccco1`, the “activity change, negative = cytotoxicity” value is 12.7% [at 31.4 µM]. For `COc1ccc(OC)c(NC(=O)CC(C)=O)c1`, the “activity change, negative = cytotoxicity” value is 12.2%. As for `O=c1[nH]c(=O)c2ccccc2o1`, the “activity change, negative = cytotoxicity” value was 10.9%. On to `COC(=O)CCC(=O)O`, for which the “activity change, negative = cytotoxicity” value was 27.7%.

In the case of `CC(=O)c1ccc2c(c1)CCCC2`, the “activity change, negative = cytotoxicity” value was 0.0218%. Regarding `CCCOC(=O)CCCCC(=O)OCCC`, the “activity change, negative = cytotoxicity” value is 2.01%.

Take `Cc1ncc([N+](=O)[O-])n1CC(O)CCl` (stereo not given): the “activity change, negative = cytotoxicity” value was -0.511% [at 31.4 µM]. Still for that read-out and setting: then `CC(C)(c1ccc(Oc2ccc3c(c2)C(=O)OC3=O)cc1)c1ccc(Oc2ccc3c(c2)C(=O)OC3=O)cc1`, with -0.751%; and `CCCC(C)CC` (stereo not given), with -4.06%.

For `O=C(O)CCNC(=O)c1ccccc1`, the “activity change, negative = cytotoxicity” value is 0.456%. For `CC(C)CCO`, the “activity change, negative = cytotoxicity” value was 27%. For `Cc1ccccc1C`, the “activity change, negative = cytotoxicity” value was 9.35% [at 95 µM]. For the compound `C=CCOc1c(Br)cc(Br)cc1Br`, the “activity change, negative = cytotoxicity” value was 18.4%. Same read-out and setting: next, `O=C1OC(=O)c2ccccc21`: -15.7%.

Consider `COc1cc(C=O)ccc1OC(=O)C(C)C`, for which the “activity change, negative = cytotoxicity” value is -5.68%.

Regarding `CCN(CCO)c1cccc(C)c1`, the “activity change, negative = cytotoxicity” value is -18.1%. Still for that read-out and setting: then `CCCO`, with 20.4%; and `COc1ccc(NS(=O)(=O)c2ccc(N)cc2)nn1`, with 10% [at 31.4 µM]; and `CC(C)CCCCCCOC(=O)C1CCCCC1C(=O)OCCCCCCC(C)C` (stereo not given), with 24.1%. For `CCCCC(CC)COC(=O)c1ccccc1` (stereo not given), the “activity change, negative = cytotoxicity” value was -12.3%.

For the compound `CCNC(=O)NCCCOc1cccc(CN2CCCCC2)c1`, the “activity change, negative = cytotoxicity” value is -16.6%. `O=c1cc(O)c(Cl)c[nH]1`: the “activity change, negative = cytotoxicity” value was 13%.

Take `Cc1ccccc1N1CCN(CCc2nnc3n2CCCC3)CC1`: the “activity change, negative = cytotoxicity” value is -5.15%. Turning to `CCCCCCCCOC(C)=O`, the “activity change, negative = cytotoxicity” value is -2.38%.

Regarding `CCC1Nc2cc(Cl)c(S(N)(=O)=O)cc2S(=O)(=O)N1` (stereo not given), the “activity change, negative = cytotoxicity” value is -0.685%. Turning to `CC(C)COC(=O)CC(C(=O)OCC(C)C)S(=O)(=O)O` (stereo not given), the “activity change, negative = cytotoxicity” value was 20.5%. With `CC(C)C(=O)c1ccccc1`, the “activity change, negative = cytotoxicity” value is 0.715%. Regarding `C1CCN2C[C@@H]3C[C@@H](CN4CCCC[C@@H]34)[C@H]2C1`, the “activity change, negative = cytotoxicity” value is -0.523% [at 31.4 µM]. Take `CC(C)CCC(=O)CCC(C)C`: the Potency was 68.6 µM (active). With `Nc1c(NC/C=C\COc2cc(CN3CCCCC3)ccn2)c(=O)c1=O`, the “activity change, negative = cytotoxicity” value is -23.5%.

For the compound `NCCc1ccn[nH]1`, the “activity change, negative = cytotoxicity” value was 8.69% [at 31.4 µM]. On to `Nc1ccnc(=O)[nH]1`, for which the “activity change, negative = cytotoxicity” value is 11.9%. As to `Nc1cc(S(=O)(=O)O)ccc1S(=O)(=O)O`, the “activity change, negative = cytotoxicity” value was 4.75%. For `CC1CCC(C(C)(C)S)C(=O)C1` (stereo not given), the “activity change, negative = cytotoxicity” value is -1.94%. Consider `CCCCCCCCCCCCC`, for which the “activity change, negative = cytotoxicity” value is 2.32%. Still for that read-out and setting: then `CCS(=O)(=O)CCn1c([N+](=O)[O-])cnc1C`, with 5.61% [at 31.4 µM].
